Sampled rows, rich in hits. Any-hit rate of the full collection: about 16%.
uPA surface inh – qHTS for Inhibitors of Cell Surface uPA Generation. Potency, µM (top dose mostly 38.3 µM), without a hit: at the highest dose activity change, negative = inhibition, actives largely listed as inhibitors. actives 0.31% (n = 330,000). cell surface uPA generation assay, qHTS; active = well fitted inhibition curve with a large enough effect; inconclusive = small, poorly fitted or top-dose-only effect; inactive = no such curve, though single readings can be large or run the other way; tested in mouse RAW 264.7 cells; also: potency is read from the fitted curve at half-maximal effect; % is scaled to controls: 0 for no effect and ±100 for the full control effect; nearly all actives have a fitted effect of over 55% in size
TDP1 cell noCPT – qHTS for Inhibitors of human tyrosyl-DNA phosphodiesterase 1 (TDP1): qHTS in cells in absence of CPT; DT40 Tdp1-/- hTDP1 cells, no CPT, ATP luminescence, 48 h; Potency, µM (highest dose often 46.2 µM), for the others: at the highest dose activity change, negative = growth inhibition, actives largely listed as inhibitors; actives 15% (n = 420,000); AID 686978, 2013; also: potency is read from the fitted curve at half-maximal effect; % is scaled to controls: 0 for no effect and ±100 for the full control effect; nearly all actives have a fitted effect of over 55% in size
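Cells were dispensed at 400 per well, compounds added by pin tool, plates incubated ≥48 hr at 37 °C, then CellTiter-Glo added for 30 min at room temperature before luminescence reading. Line: DT40 Tdp1-/- complemented with hTDP1; camptothecin omitted.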
TDP1 cell CPT – qHTS for Inhibitors of human tyrosyl-DNA phosphodiesterase 1 (TDP1): qHTS in cells in presence of CPT. chicken DT40 Tdp1-/-;hTDP1 cells + 20 nM CPT, ATP luminescence, 48 h. Potency, µM (doses to about 46.2 µM), for the others: top-dose activity change, negative = growth inhibition, hits mostly inhibitors. actives 12% (n = 420,000); also: potency is read from the fitted curve at half-maximal effect; % is scaled to controls: 0 for no effect and ±100 for the full control effect; nearly all actives have a fitted effect of over 55% in size
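Cell growth measured by CellTiter-Glo luminescence after a minimum 48 h, 37 C compound exposure with 20 nM CPT in Tdp1-knockout DT40 cells stably expressing hTDP1, seeded 400/well; qHTS titration format.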
miR-21 act – qHTS Assay for Modulators of miRNAs and/orActivators of miR-21; AID 2288, 2010; 340,000 tested, under 10 active; Potency, µM (series often up to 38.3 µM), for inactives: top-dose activity change, positive = activation, usual class: activators; HeLa miR-21 FLuc reporter, luciferase, 48 h;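 also: % of control where 0% means no effect; miR-21 action dims this reporter so a rising signal means less miR-21 action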
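Using DMEM plus 10% FBS, HeLa miR-21-FLuc cells are incubated with test compounds (final up to about 40uM) for 48 hours; firefly luciferase signal is then imaged following reagent-mediated lysis.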
TDP1 block – qHTS Assay for Inhibitors of Tyrosyl-DNA Phosphodiesterase (TDP1) | Potency, µM (series often up to 130 µM), inactives show at the highest dose activity change, negative = inhibition, usual class: inhibitors | AID 485290, 2010 | Tyrosyl-DNA phosphodiesterase 1 (Homo sapiens), Q9NUW8 | recombinant TDP1, AlphaScreen DNA substrate cleavage | actives 0.28% (n = 350,000); also: potency is read from the fitted curve at half-maximal effect; % is scaled to controls: 0 for no effect and ±100 for the full control effect; nearly all actives have a fitted effect of over 40% in size
Target sequence (Q9NUW8 whole entry, looked up): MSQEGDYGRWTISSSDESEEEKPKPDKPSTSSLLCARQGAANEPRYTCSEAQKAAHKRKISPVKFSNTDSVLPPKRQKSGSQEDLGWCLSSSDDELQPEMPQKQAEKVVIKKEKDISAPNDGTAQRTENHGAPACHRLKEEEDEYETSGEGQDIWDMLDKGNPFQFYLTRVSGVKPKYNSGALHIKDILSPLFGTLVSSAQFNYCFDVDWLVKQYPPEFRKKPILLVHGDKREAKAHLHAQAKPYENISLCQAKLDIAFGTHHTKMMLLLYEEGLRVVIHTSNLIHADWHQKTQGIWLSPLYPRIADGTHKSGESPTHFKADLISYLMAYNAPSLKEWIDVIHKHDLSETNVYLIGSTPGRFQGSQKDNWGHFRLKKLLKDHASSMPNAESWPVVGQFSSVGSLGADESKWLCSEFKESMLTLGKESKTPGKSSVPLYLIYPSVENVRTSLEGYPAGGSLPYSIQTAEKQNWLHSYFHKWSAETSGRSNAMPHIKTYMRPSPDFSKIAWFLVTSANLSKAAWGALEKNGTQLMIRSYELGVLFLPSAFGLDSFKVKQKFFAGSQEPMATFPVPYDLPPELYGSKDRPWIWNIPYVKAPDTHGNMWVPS
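Here, a 5' biotin and 3' phosphotyrosine-FITC DNA oligonucleotide reports Tdp1 activity: intact substrate bridges AlphaScreen beads, while cleavage leaves a 3' phosphate and drops signal. All incubations at room temperature.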
An asterisk follows results filed as active; ? = inconclusive; . = not tested or not shown; ! = not confirmed by another sample; [ ] = remark or other dose. Unless noted, calls follow the shape of the dose curve; as a rule, active = well fitted curve in the direction sought with a large enough effect; inconclusive = small, poorly fitted or top-dose-only effect, or another doubt; inactive = no such curve, though single readings can be large; an effect the other way counts as inactive or inconclusive.

SMILES	uPA surface inh	TDP1 cell noCPT	TDP1 cell CPT	miR-21 act	TDP1 block
COc1ccc(-c2c(C)[nH]n3c(=O)c(Cc4ccccc4)c(C)nc23)cc1OC	-8%	18µM*	?	21%	8%
CC(=O)Oc1ccc(CC(C(=O)O)N2C(=O)c3ccccc3C2=O)cc1 (configuration not stated)	2%	-2%	5%	-3%	.
CC(=O)Nc1ccc(C(=O)CSc2nnc3ccc4ccccc4n23)cc1	.	?	?	-11%	3%
CC(C)(C)OC(=O)N/N=C/c1cccn1-c1ccc([N+](=O)[O-])cc1	0%	-11%	10%	-3%	4%
Cc1ccc(NC(=O)CN2CCN(Cc3ccccc3)CC2)c(Br)c1	7%	-26%	?	-6%	.
Cc1cc(C)n2c(NC3CCCC3)c(-c3cccnc3)nc2n1	.	-15%	-8%	.	.
COc1ccc(CCNC(=O)c2ccc(CS(=O)(=O)c3ccc(C)cc3)o2)cc1OC	5%	15µM*!	?	?	0%
CCOC(=O)c1c(C)n(-c2ccccc2)c2ccc(OC(=O)c3ccc(OCC)c(OCC)c3)cc12	.	18µM*	?	-10%	3%[12.3 µM]
CCC(=O)c1ccc(OCC(=O)Nc2ccccc2C(=O)NC2CC2)cc1	-12%	-11%	4%	.	1%
COc1cc(NS(=O)(=O)c2ccc3c(c2)CCCN3C(C)=O)cc(OC)c1OC	.	9.2µM*	8.2µM*	13%	2%
C=C1C=C(C(F)F)n2ncc(C(=O)NCCc3ccc(Cl)cc3)c2N1	.	?	13µM*	.	.
COc1ccc(-n2nc(C(=O)NCC(=O)N3CCCCC3)c3ccccc3c2=O)cc1	-2%	?	-5%	-6%	1%
Cc1sc2ncn(CC(=O)N3CCN(c4cccc(Cl)c4)CC3)c(=O)c2c1S(=O)(=O)N1CCC(C)CC1	.	23µM*	?	?	6%
Cc1n[nH]c(C)c1N1C(=O)c2cccc3c(N4CCCCCC4)ccc(c23)C1=O	3%	23µM*	?	0%	3%
O=C(NC12CC3CC(CC(C3)C1)C2)c1cc2nc(-c3ccco3)cc(C(F)(F)F)n2n1	18%	26µM*	21µM*	-3%	0%
CCOc1ccccc1N(C)C(=O)c1c2c(nc3ccccc13)C(=O)N(C1CCCCC1)C2	.	?	16µM*	7%	7%
COc1ccc(NC(=O)CSCC(=O)NCCc2ccccn2)cc1	6%	9%	0%	-4%	6%
O=C(O)c1ccc(NC(=S)NC(=O)c2ccc(-c3ccc(Br)cc3)o2)cc1	0%	4%	12%	-7%	14µM*
CCCCc1c(-c2cccc(OC)c2)ncn1CCc1ccccc1OC	.	18µM*	15µM*	.	.
COc1ccc(CNC(=O)c2c3c(nc4ccccc24)C(=O)N(C2CCCCC2)C3)cc1	.	15µM*	12µM*	5%	10%
O=S(=O)(NCc1nc(-c2ccccc2)no1)c1ccc(F)cc1	7%	-6%	-14%	0%	1%
CC(=O)c1cnc2c(C(=O)O)cnn2c1C	2%	1%	7%	0%	.
Cc1ccc(C)c(-c2nnc(NC(=O)CCS(=O)(=O)c3ccc(F)cc3)o2)c1	0%	?	?	.	0%
Cc1ccc(S(=O)(=O)OCCC2=CC(=O)CCN2Cc2ccccc2)cc1	6%	?	16µM*	.	0%
COc1ccc(N=NC2C(=O)N(c3ccccc3)N=C2C)cc1 (configuration not stated)	-1%	6%	-3%	3%	.
SMILES	uPA surface inh	TDP1 cell noCPT	TDP1 cell CPT	miR-21 act	TDP1 block
CO/N=C(\C(=O)O)c1csc(NN=C(C)C)n1	3%	-28%	?	-27%	3%
COC(=O)c1ccc(CNC(=O)COC(=O)CCC(=O)c2ccc(F)cc2)cc1	5%	8%	12%	.	1%
CN(Cc1cccnc1)Cc1cn(C)nc1-c1cccc(Cl)c1	6%	16µM*!	?	-15%	2%
CCCCOc1ccc(C(=O)Nc2cc(C)c(OCC(=O)N3CCOCC3)c(C)c2)cc1	-5%	?	?	-3%	1%
CCCc1nc(N)c(C#N)c(N)c1C#N	-8%	?	?	-24%	2%
COc1ccc(-c2cnc3c(NC=O)cc(-c4cccc(NS(C)(=O)=O)c4)cn23)cc1OC	.	3.7µM*	4.6µM*	.	.
C[n+]1ccc(/C=C/c2ccc(Br)cc2)cc1	-6%	-12%	2%	25%	-2%
Cc1ccc(N(Cc2cc3ccc(C)cc3[nH]c2=O)C(=O)c2ccco2)c(C)c1	5%	23µM*	?	-1%	6%
COc1ccc(-c2noc(CNC(=O)COc3cccc(C)c3C)n2)cc1	.	21µM*	?	-8%	2%
CCOC(=O)c1c(NC(=O)c2ccc(Cl)cc2)csc1C	4%	-13%	4%	-2%	1%
COc1ccc(Cn2ccnc2SCC(=O)Nc2ccc(F)cc2F)cc1	.	23µM*	?	.	.
Cc1nnc(SCCOc2ccccc2)s1	-2%	-18%	-7%	-26%	6%
COc1ccc(NC(=O)C(c2ccc(OC)cc2)n2c(=O)c(-c3cc4ccccc4[nH]3)nc3ccccc32)cc1 (configuration not stated)	.	13µM*	16µM*	.	.
Clc1ccccc1-c1nc(-c2ccccc2)n[nH]1	-7%	?	?	-34%	0%
Cc1c(Cl)cccc1NC(=O)COC(=O)Cc1ccsc1	11%	7%	4%	.	0%
CC(C)c1c(O)ccc2c1CCC1C(C)(C)CCC[C@@]21C (some centres not stated)	.	?	?	.	13%[56.1 µM]
S=C(Nc1ccccc1)NC1CCN(Cc2ccccc2)CC1	-3%	?	-19%	3%	2%
Cc1cc(N2CCCCC2)nc2ccc(NC(=O)/C=C/c3ccccc3Cl)cc12	.	10µM*	13µM*	-6%	9%
